Measurements: the supplement of paper PMC8975748
Structures can show the parent of a compound that is named as a salt.

The compounds below were run on Saccharomyces cerevisiae BY4741 SeMeCo community (assay: z-score of subpopulation abundance vs DMSO median, subpopulation auxotrophic for UM; higher = larger share of this subpopulation than in DMSO controls). Settings: 10 µM; 24 h; SM minimal medium; subpopulation (auxotrophy): UM.
Experimental: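 Fluorescent four-plasmid SeMeCo (self-establishing metabolically cooperating S. cerevisiae BY4741 community; plasmids pH-mRuby2, pL-mWasabi, pU-eCFP, pM-TagRFP657) was grown 24 h in minimal SM medium with each Selleck FDA-approved drug at 10 µM in 384-well plates. Cells were fixed and imaged by high-content confocal microscopy. For each auxotrophic subpopulation (and the prototroph), a z-score gives the deviation from the DMSO vehicle-control population median.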

SMILES | z-score of subpopulation abundance
Nc1nc(N)nc(NC2CC2)n1 [Cyromazine] | 0.57
COc1ccc(C=O)cc1 [p-Anisaldehyde] | -0.71
CC[C@@H](C(N)=O)N1CCCC1=O [Levetiracetam] | -0.62
O=c1[nH]c2ccccc2n1CCCN1CCC(n2c(=O)[nH]c3cc(Cl)ccc32)CC1 [Domperidone] | 0.56
Cn1cc(C2=C(c3cn(C4CCN(Cc5ccccn5)CC4)c4ccccc34)C(=O)NC2=O)c2ccccc21 | 0.73
CN(C)[C@@H]1C(=O)C(C(N)=O)=C(O)[C@@]2(O)C(=O)C3=C(O)c4c(O)cccc4[C@@](C)(O)[C@H]3[C@H](O)[C@@H]12 [Oxytetracycline (Terramycin)] | -0.17
CN(C)C(=O)Oc1ccc[n+](C)c1 [Pyridostigmine Bromide] | 0.25
COc1ccc2c3c([nH]c2c1)C(C)=NCC3 [Harmaline] | -9.37
CN(C)[C@@H]1C(=O)C(C(N)=O)=C(O)[C@@]2(O)C(=O)C3=C(O)c4c(O)cccc4[C@@](C)(O)[C@H]3[C@H](O)[C@@H]12 [Oxytetracycline Dihydrate] | -0.39
CN(C)[C@@H]1C(=O)C(C(N)=O)=C(O)[C@@]2(O)C(=O)C3=C(O)c4c(O)ccc(Cl)c4[C@@](C)(O)[C@H]3C[C@@H]12 [Chlortetracycline HCl] | -0.66
CC(NC(C)(C)C)C(=O)c1cccc(Cl)c1 (centres undefined) [Amfebutamone (Bupropion) HCl] | -0.25
C=CC[C@]1(O)CC[C@H]2[C@@H]3CCC4=CC(=O)CCC4=C3C=C[C@@]21C [Altrenogest] | -0.72
NCC(O)c1ccc(O)cc1 (racemic) [(+,-)-Octopamine HCl] | -0.79
CN1[C@@H]2C[C@@H](OC(=O)[C@H](CO)c3ccccc3)C[C@H]1[C@@H]1O[C@@H]12 [Scopolamine HBr trihydrate] | -0.11
CCCCCCCCCCCCCCCC[n+]1ccccc1 [Cetylpyridinium Chloride] | 3.46
C=CN1CCCC1=O.II [Povidone iodine] | 0.16
C[C@@H]1O[C@@H](O[C@H]2C[C@@H](O)[C@]3(CO)[C@H]4[C@H](O)C[C@]5(C)[C@@H](C6=CC(=O)OC6)CC[C@]5(O)[C@@H]4CC[C@]3(O)C2)[C@H](O)[C@H](O)[C@H]1O [Ouabain] | 0.06

SMILES | z-score of subpopulation abundance
CN1[C@@H]2C[C@@H](OC(=O)[C@H](CO)c3ccccc3)C[C@H]1[C@@H]1O[C@@H]12 [Scopolamine HBr] | -0.95
COc1ccc(C(CN(C)C)C2(O)CCCCC2)cc1 (centres undefined) [Venlafaxine HCl] | 0.66
CNC1CC(N)C(O)C(OC2OC(CO)C(O)C3OC4(OC(C(N)CO)C(O)C(O)C4O)OC23)C1O (centres undefined) [Hygromycin B] | 0.06
CN1[C@@H]2CC[C@H]1C[C@@H](OC(=O)[C@H](CO)c1ccccc1)C2 [Hyoscyamine] | -0.14
CC(C)N(CCC(C(N)=O)(c1ccccc1)c1ccccn1)C(C)C (centres undefined) [Disopyramide] | -0.64
CN(C)[C@@H]1C(=O)C(C(N)=O)=C(O)[C@@]2(O)C(=O)C3=C(O)c4c(O)cccc4[C@@](C)(O)[C@H]3C[C@@H]12 [Tetracycline HCl] | 0.64
CCN(CC)CCOC(=O)C(O)(c1ccccc1)c1ccccc1 [Benactyzine hydrochloride] | 0.21
CC[C@@]1(O)C(=O)OCc2c1cc1n(c2=O)Cc2cc3ccccc3nc2-1 [Camptothecin] | 0.1
C[N+]12CCC(CC1)C(OC(=O)C(O)(c1ccccc1)c1ccccc1)C2 (centres undefined) [Clidinium Bromide] | -0.38
CC[C@H]1[C@@H]2C[C@H]3[C@@H]4N(C)c5ccccc5[C@]45C[C@@H]([C@@H]2[C@H]5O)N3[C@@H]1O [Ajmaline] | -0.04
CCN(C)C(=O)Oc1cccc([C@H](C)N(C)C)c1 [Rivastigmine] | 0.75
C=C[C@H]1CN2CC[C@H]1C[C@H]2[C@H](O)c1ccnc2ccccc12 [Cinchonidine] | 0.45
CC1(C)SC2C(N)C(=O)N2C1C(=O)O (centres undefined) [6-Aminopenicillanic acid] | 0.97
NCCc1c[nH]c2ccc(O)cc12 [Serotonin HCl] | -0.02
CCC1=C[C@H]2CN3CCc4c([nH]c5ccccc45)[C@](C(=O)OC)(C2)[C@H]13 [Catharanthine] | 0.1
CCOC(=O)Nc1ccc(NCc2ccc(F)cc2)cc1N [Retigabine] | -1.09
CN(C)C(=O)Oc1cccc([N+](C)(C)C)c1 [Neostigmine Bromide] | -0.71
